Laboratory results as given in publication PMC5700166.
Positions count from the first letter of the chain named.

How the values were obtained:
Test in all cases: protein-binding microarray (PBM); PBM: ~300 nM protein, 6 mM HEPES pH 7.8, 80 mM KCl, 0.5 mM EDTA, 0.5 mM EGTA, 6% glycerol, 35 ng/ul poly-dIdC, 1% milk, 1 h, room temperature; Ap Aiptasia and Nv Nematostella (sea anemones) / Co Capsaspora / Aq Amphimedon (sponge) / Dm Drosophila / Hu human; RHD is the Rel homology domain; high values mean tight binding
Details in all cases: dsDNA, one strand shown
[1] = target: T1, GST-Ap-NF-kB RHD (Exaiptasia pallida (Aiptasia), UniProt A0A913YAJ5 2-422)
T1 sequence: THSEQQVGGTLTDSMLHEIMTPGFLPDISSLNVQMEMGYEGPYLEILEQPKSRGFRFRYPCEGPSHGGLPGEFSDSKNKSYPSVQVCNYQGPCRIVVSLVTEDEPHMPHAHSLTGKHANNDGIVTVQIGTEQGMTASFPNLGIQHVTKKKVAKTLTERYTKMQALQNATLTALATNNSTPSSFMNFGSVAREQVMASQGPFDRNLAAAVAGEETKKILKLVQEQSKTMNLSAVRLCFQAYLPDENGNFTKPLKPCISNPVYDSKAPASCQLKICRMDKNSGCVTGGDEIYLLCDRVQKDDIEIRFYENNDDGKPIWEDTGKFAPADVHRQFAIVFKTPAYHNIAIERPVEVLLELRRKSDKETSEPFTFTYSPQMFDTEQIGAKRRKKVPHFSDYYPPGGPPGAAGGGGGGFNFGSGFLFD

[2] = target: T2, GST-Nv-NF-kB (Cys allele) (Nematostella vectensis, UniProt E5G601 2-411)
T2 sequence: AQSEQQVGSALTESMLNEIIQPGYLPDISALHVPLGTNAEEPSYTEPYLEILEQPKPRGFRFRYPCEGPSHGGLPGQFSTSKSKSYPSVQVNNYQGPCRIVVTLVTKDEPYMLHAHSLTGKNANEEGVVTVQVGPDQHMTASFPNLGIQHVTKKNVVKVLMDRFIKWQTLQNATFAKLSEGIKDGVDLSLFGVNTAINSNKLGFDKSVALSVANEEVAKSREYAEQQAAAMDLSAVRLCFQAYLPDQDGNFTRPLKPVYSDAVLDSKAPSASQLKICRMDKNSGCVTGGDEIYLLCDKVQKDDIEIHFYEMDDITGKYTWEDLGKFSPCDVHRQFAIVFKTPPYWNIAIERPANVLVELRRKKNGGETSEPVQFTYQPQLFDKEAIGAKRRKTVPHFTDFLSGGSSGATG

[3] = target: T3, GST-Nv-NF-kB (Ser allele) (Nematostella vectensis, UniProt A7UNT2 2-411)
T3 sequence: T2 sequence with Q21R, C66S, S207N, E215Q, V217A, E225K, A268E, D399E

[4] = target: T4, GST-Co-NF-kB (Capsaspora owczarzaki, UniProt F1ARL5 200-546)
T4 sequence: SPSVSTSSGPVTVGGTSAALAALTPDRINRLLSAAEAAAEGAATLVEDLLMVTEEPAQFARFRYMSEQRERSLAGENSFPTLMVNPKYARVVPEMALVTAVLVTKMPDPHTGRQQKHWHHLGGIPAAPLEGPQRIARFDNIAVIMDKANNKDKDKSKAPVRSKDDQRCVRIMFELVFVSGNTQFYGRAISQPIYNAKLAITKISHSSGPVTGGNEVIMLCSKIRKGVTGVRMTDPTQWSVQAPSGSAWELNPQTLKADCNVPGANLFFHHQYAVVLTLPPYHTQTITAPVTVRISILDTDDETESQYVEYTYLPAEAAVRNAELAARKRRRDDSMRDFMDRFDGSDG

[5] = target: T5, GST-Dm-Relish (Drosophila melanogaster, UniProt Q94527 99-473)
T5 sequence: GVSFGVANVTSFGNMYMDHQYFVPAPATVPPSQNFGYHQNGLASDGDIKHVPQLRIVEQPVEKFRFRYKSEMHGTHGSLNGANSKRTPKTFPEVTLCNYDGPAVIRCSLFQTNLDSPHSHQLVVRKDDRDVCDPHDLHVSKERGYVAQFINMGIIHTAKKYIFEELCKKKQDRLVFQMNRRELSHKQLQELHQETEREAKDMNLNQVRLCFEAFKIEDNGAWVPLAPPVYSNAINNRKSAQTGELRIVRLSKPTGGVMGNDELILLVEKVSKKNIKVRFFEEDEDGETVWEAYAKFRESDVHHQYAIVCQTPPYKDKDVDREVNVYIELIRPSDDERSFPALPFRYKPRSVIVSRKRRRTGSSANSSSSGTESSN

[6] = target: T6, GST-Aq-NF-kB (Amphimedon queenslandica, UniProt A9Y5G7 2-389)
T6 sequence: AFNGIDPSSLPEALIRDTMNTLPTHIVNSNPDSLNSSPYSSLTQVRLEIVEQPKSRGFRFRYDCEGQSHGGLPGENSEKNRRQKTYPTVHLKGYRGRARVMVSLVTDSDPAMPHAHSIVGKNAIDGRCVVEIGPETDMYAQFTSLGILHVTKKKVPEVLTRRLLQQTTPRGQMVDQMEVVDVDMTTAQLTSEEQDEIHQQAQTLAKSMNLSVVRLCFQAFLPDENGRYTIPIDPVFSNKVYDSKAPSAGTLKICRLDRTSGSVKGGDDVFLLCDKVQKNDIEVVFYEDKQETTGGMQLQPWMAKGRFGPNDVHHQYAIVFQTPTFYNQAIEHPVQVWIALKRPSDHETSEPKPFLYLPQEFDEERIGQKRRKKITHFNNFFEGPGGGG

Sequence	binding signal [1] [z-score]	binding signal [2] [z-score]	binding signal [3] [z-score]	binding signal [4] [z-score]	binding signal [5] [z-score]	binding signal [6] [z-score]
CCGATTAACATCACAGATTTCCCTGATGTTAATCGGGTCTTGATTCGCTTGACGCTGCTG	3.88	5.4	7.17	4.93	2.66	4.24
CCGATTAACATCAGGGGAGATTATGATGTTAATCGGGTCTTGATTCGCTTGACGCTGCTG	6.83	5.48	6.7	5.91	2.68	4.52
CCGATTAACATCACATTTCCCCATGATGTTAATCGGGTCTTGATTCGCTTGACGCTGCTG	4.9	6.14	8.95	7.21	2.25	3.87
CCGATTAACATCAAAGGGAATTCTGATGTTAATCGGGTCTTGATTCGCTTGACGCTGCTG	4.72	7.1	6.91	2.97	4.04	5.65
CCGATTAACATCAAATTTTTCCCTGATGTTAATCGGGTCTTGATTCGCTTGACGCTGCTG	3.81	6.06	8.21	6.81	2.35	4.92
CCGATTAACATCAAGGGGGGGTATGATGTTAATCGGGTCTTGATTCGCTTGACGCTGCTG	4.96	3.8	3.62	5.09	4.14	4.39
CCGATTAACATCAATAAATTCCCTGATGTTAATCGGGTCTTGATTCGCTTGACGCTGCTG	4.18	7.04	7.28	4.25	5.85	5.34
CCGATTAACATCAATCCCCCCCATGATGTTAATCGGGTCTTGATTCGCTTGACGCTGCTG	7.7	5.57	4.56	6.68	5.46	4.81
CCGATTAACATCAACCTTTCCCCTGATGTTAATCGGGTCTTGATTCGCTTGACGCTGCTG	5.33	6.21	7.66	6.19	1.62	4.44
CCGATTAACATCAAGGGAAAATATGATGTTAATCGGGTCTTGATTCGCTTGACGCTGCTG	3.77	7.5	8.19	4.43	1.66	4.44
CCGATTAACATCAGGGAGACCCCTGATGTTAATCGGGTCTTGATTCGCTTGACGCTGCTG	6.28	3.82	1.04	2.28	6.09	6.87
CCGATTAACATCAATTTATCCCCTGATGTTAATCGGGTCTTGATTCGCTTGACGCTGCTG	5.26	5.83	7.39	7.11	3.35	3.84
CCGATTAACATCACGGGGGGAAATGATGTTAATCGGGTCTTGATTCGCTTGACGCTGCTG	6.31	6.61	7.51	11.2	4.78	5.52
CCGATTAACATCAGGGGGGGGCATGATGTTAATCGGGTCTTGATTCGCTTGACGCTGCTG	4.94	4.84	4.15	4.65	3.78	3.82
CCGATTAACATCAAAATTCCCTCTGATGTTAATCGGGTCTTGATTCGCTTGACGCTGCTG	5.17	7.29	7.2	3.2	5.36	6.5
CCGATTAACATCAAAAGTTTCCCTGATGTTAATCGGGTCTTGATTCGCTTGACGCTGCTG	5.05	7.19	6.7	6.99	4.85	7
CCGATTAACATCAGGGAAAATCATGATGTTAATCGGGTCTTGATTCGCTTGACGCTGCTG	3.91	5.72	7.02	4.62	1.46	5.1
CCGATTAACATCAACGTTTCCCCTGATGTTAATCGGGTCTTGATTCGCTTGACGCTGCTG	5.38	6.77	10.1	7.56	2.48	4.46
CCGATTAACATCAGGGGAATGGATGATGTTAATCGGGTCTTGATTCGCTTGACGCTGCTG	5.2	5.95	7.13	3.65	1.71	4.07
CCGATTAACATCAAGGGGGGGCATGATGTTAATCGGGTCTTGATTCGCTTGACGCTGCTG	4.34	4.38	2.83	4.6	3.45	4.09
CCGATTAACATCAAGGGAAAAATTGATGTTAATCGGGTCTTGATTCGCTTGACGCTGCTG	3.76	6.35	7	5.22	1.89	5.11
